Consider 14 compounds from PubChem BioAssay.

Assay [1] in a line: inhibitors of TNFa-induced NFkB p65 translocation, primary screen, imaging, HUVEC, MLSMR starter and 10KST1 sets (AID 438;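 active = inhibition above 20% together with a positive visual image hit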;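 note: compound added about 3h40 before a 20 min TNFalpha stimulation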;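 for inhibition: signal is the nuclear over cytoplasmic p65 intensity ratio per well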). The following applies: HUVEC TNFa-induced p65 nuclear translocation; cell count: measured here: nuclei count (cytotoxicity indicator), at 2.08 µM; inhibition: at 2 µM, stronger effect = higher value, 0% TNFa-plus-vehicle, 100% no-TNFa wells.
A short description of assay [2]: reduction of polyQ htt aggregates in cells – imaging, exon1htt(103Q)mCFP cells, high-content imaging, primary screen (AID 483;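 active = visual image review flags a hit and inhibition of aggregation exceeds 20%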;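 note: compound exposure lasted 3 days before fixation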;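 for nuclei count: percent of the per-plate median nuclei count of sample wells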). The following applies: exon1htt(103Q)mCFP cell line, aggregate imaging, at 2 µM; inhibition of aggregation: stronger effect = higher value; nuclei count: measured here: cell count, toxicity.
A short description of assay [3]: endothelial E-selectin expression blockers – imaging, HUVEC, immunofluorescence, MLSMR starter and 10KST1 sets, primary screen (AID 487;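 active = visually confirmed hit in the image check and inhibition above 20%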;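 for inhibition: signal is fraction of cell area covered by stained E-selectin grains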;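 for nuclei count: 100% = median nuclei count of all wells on the same plate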). Conditions: HUVEC TNFalpha-induced E-selectin immunofluorescence imaging, at 2 µM; inhibition: stronger effect = higher value; nuclei count: measured here: cell number, toxicity.
Assay [4] deals with Voltage-gated potassium channel subunit beta-2 (Rattus norvegicus) (UniProt P62483). Put plainly: inhibitors of rat Kvbeta2 reductase activity – biochemical, NADPH fluorescence, primary screen (AID 622;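 active = fluorescence slope higher than the sample average by over 3 SD, cut at about -0.22 in these data, passing the limit was not always enough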;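 note: slope of raw intensity against log time taken from 70 to 1610 s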). The following applies: recombinant KvBeta, 4-cyanobenzaldehyde reduction, at 10 µM, stronger effect = higher value.
Sequence of Voltage-gated potassium channel subunit beta-2 (Rattus norvegicus) (P62483 whole entry, looked up): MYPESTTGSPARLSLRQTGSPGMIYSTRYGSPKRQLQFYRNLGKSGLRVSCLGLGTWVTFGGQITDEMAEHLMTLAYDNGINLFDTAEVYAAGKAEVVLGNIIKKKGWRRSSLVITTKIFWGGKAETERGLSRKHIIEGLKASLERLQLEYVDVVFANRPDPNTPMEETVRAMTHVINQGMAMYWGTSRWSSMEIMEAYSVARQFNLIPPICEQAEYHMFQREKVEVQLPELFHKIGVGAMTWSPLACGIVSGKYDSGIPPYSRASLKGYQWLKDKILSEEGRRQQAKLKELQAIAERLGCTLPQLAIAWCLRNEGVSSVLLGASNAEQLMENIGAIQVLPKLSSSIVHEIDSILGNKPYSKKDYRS
The target is the same in assay [5]. Put plainly: enhancers of rat Kvbeta2 NADPH turnover – biochemical, NADPH fluorescence, primary screen (AID 623;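 active = NADPH fluorescence slope more negative than the mean of all samples by about 3 SD, 99.7% confidence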;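 note: fluorescence intensity change per second fitted from 20 to 320 s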). Conditions: Recombinant KvBeta, NADPH fluorescence decrease slope, 10 min; at 10 µM; stronger effect = lower value.
Assay [6] deals with Alpha-2C adrenergic receptor (Homo sapiens) (UniProt P18825). Put plainly: compounds altering alpha2C-coupled GIRK flux – cell-based, HEK293 alpha2C/GIRK1/2, thallium flux, primary screen (AID 624;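 active = fluorescence slope after compound addition differing from the mean of all screened samples at 99.7% confidence, in either direction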;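 note: slope of fluorescence ratio to pre-addition baseline per second over 15 to 24 s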). Conditions: thallium flux BTC fluorescence, at 10 µM, actives lie on both sides.
Sequence of Alpha-2C adrenergic receptor (Homo sapiens) (P18825 whole entry, looked up): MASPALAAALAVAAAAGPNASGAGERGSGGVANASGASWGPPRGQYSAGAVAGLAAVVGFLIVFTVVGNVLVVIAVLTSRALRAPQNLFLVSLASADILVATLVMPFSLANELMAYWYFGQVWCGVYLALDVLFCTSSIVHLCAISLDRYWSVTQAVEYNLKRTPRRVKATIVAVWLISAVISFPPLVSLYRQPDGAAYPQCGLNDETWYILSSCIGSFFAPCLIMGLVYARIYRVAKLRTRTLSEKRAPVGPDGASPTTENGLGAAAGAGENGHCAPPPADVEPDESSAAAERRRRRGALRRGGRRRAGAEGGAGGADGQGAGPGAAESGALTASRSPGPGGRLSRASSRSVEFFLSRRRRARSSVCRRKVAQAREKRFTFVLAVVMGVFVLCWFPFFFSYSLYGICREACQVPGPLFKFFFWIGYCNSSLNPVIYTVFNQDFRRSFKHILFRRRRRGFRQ
Assay [7] is described as follows: blockers of RIG-like receptor reporter activation – cell-based, Sendai virus stimulus, luciferase, 10K MLSCN set, TLR/RLR signaling modifier project, primary screen (AID 602276).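 Note: firefly luciferase from ISG56 promoter only with Renilla not read in this screen; 0% = Sendai virus plus DMSO and 100% = medium plus DMSO without virus.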 The following applies: HEK293 RL24 IRF3 luciferase reporter, at 10 µM, stronger effect = higher value. Background: A reporter such as luciferase makes a cellular process visible.
Assay [8] can be described thus: TLR3 IRF3 reporter activation blockers – cell-based, poly I:C stimulus, luciferase, 10K MLSCN set, primary screen (AID 602277;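 active = inhibition of the reporter signal at or above 50%; inactive = inhibition below 50%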). Conditions: HEK293-TLR3 RL24 IRF3 luciferase reporter, at 10 µM, stronger effect = higher value.

Activity calls are given as the source filed them.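 Rule for the calls, unless noted: active = inhibition at or above 50% at 10 µM; inactive = inhibition below 50%.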

In the case of `O=C(CSc1nnc(-c2ccncc2)o1)Oc1ccccc1`, the cell count in assay [1] is 662. The inhibition (as a rule, the change of the read-out against control, counted positive when it falls) is -2.6% (inactive) in assay [1], -84.7% (inactive) in assay [3], 16.3% (inactive) in assay [7] and 13.7% (inactive) in assay [8]. The inhibition of aggregation in assay [2] was -12.9% (inactive). Moreover, the nuclei count in assay [2] and in assay [3] was 109% in each case. Further, the fluorescence slope in assay [4] was -0.39 (inactive). In addition, in assay [5], the NADPH fluorescence slope is -5.2e-05 (inactive). Besides, in assay [6], the slope was 0.00449 (inactive).

`O=C(Cn1ncc2c(=O)oc3ccccc3c21)NCC1CCCO1` (centres undefined): the cell count in assay [1] is 725. Moreover, the inhibition in assay [1] is 6.6% (inactive); in assay [3], -40.1% (inactive); in assay [7] it was 4.27% (inactive); in assay [8] it was 9.41% (inactive). In addition, the inhibition of aggregation in assay [2] was -2.2% (inactive). Moreover, the nuclei count in assay [2] stood at 111%; in assay [3], 125%. For the same compound, the fluorescence slope in assay [4] is -0.61 (inactive). Further, the NADPH fluorescence slope in assay [5] is -1.2e-05 (inactive). Besides, the slope in assay [6] is 0.0073 (inactive).

`Cc1onc(-c2c(Cl)cccc2Cl)c1C(=O)NCC1CCCO1` (centres undefined): the cell count in assay [1] came out at 394. In addition, the inhibition is 6.8% (inactive) in assay [1], -10.7% (inactive) in assay [3], -10.3% (inactive) in assay [7] and 10.7% (inactive) in assay [8]. Also, the inhibition of aggregation in assay [2] is 15.4% (inactive). For the same compound, the nuclei count in assay [2] is 87.4%; in assay [3], 113%. The fluorescence slope in assay [4] was -0.519 (inactive). In addition, the NADPH fluorescence slope in assay [5] is 1.7e-05 (inactive). Moreover, the slope in assay [6] is 0.00578 (inactive).

Turning to `COc1cccc(C2CC(=O)Nc3c2c(=O)n(C)c(=O)n3C)c1OC` (centres undefined), the cell count in assay [1] was 499. The inhibition in assay [1] was 2.4% (inactive); in assay [3] it was -17.6% (inactive); in assay [7], -4.94% (inactive); in assay [8] it was 16.2% (inactive). The inhibition of aggregation in assay [2] was -11.6% (inactive). Moreover, the nuclei count in assay [2] came to 39.6%; in assay [3], 112%. Besides, the fluorescence slope in assay [4] was -0.536 (inactive). For the same compound, in assay [5], the NADPH fluorescence slope is 2e-06 (inactive). Besides, the slope in assay [6] was 0.00679 (inactive).

In the case of `O=C(c1c(F)cccc1F)N(Cc1ccccn1)C1CCCC1`, the cell count in assay [1] stood at 521. Besides, the inhibition in assay [1] is -11.2% (inactive); in assay [3] it was 40.9% (inactive); in assay [7], -7.47% (inactive); in assay [8], -6.01% (inactive). For the same compound, the inhibition of aggregation in assay [2] was 24.2% (inactive). The nuclei count in assay [2] is 110%; in assay [3], 87.3%. Moreover, the fluorescence slope in assay [4] was -0.534 (inactive). Besides, in assay [5], the NADPH fluorescence slope was 2e-06 (inactive). Also, the slope in assay [6] was 0.00412 (inactive).

On to `CCOc1ccc(CNc2ccc3c(c2)ncn3C)cc1`, for which, in assay [1], the cell count came to 174. Besides, the inhibition in assay [1] is -3% (inactive); in assay [3], 4.7% (inactive); in assay [7], -27.2% (inactive); in assay [8] it was -76.3% (inactive). The inhibition of aggregation in assay [2] is -8.8% (inactive). Also, the nuclei count came out at 72.5% in assay [2] and 90.2% in assay [3]. The fluorescence slope in assay [4] is -0.435 (inactive). In assay [5], the NADPH fluorescence slope was -1.3e-05 (inactive). In addition, the slope in assay [6] was 0.00471 (inactive).

For `Cc1ccc(C)c(N2CCN(C(=O)c3cc4ccccn4n3)CC2)c1`, the cell count in assay [1] amounted to 584. For the same compound, the inhibition in assay [1] was -2.9% (inactive); in assay [3], -31.8% (inactive); in assay [7], -3.21% (inactive); in assay [8] it was 21.6% (inactive). In addition, in assay [2], the inhibition of aggregation is -16.9% (inactive). The nuclei count was 103% in assay [2] and 118% in assay [3]. The fluorescence slope in assay [4] was -0.615 (inactive). For the same compound, in assay [5], the NADPH fluorescence slope is -2.1e-05 (inactive). Moreover, the slope in assay [6] was 0.00707 (inactive).

Consider `CN(C)CCN1C(=O)c2oc3ccc(Cl)cc3c(=O)c2C1c1cccc(Br)c1` (centres undefined), for which the cell count in assay [1] came to 229. The inhibition is -8.1% (inactive) in assay [1], -36.3% (inactive) in assay [3], 17.2% (inactive) in assay [7] and 49.7% (inactive) in assay [8]. Besides, the inhibition of aggregation in assay [2] is 13.3% (inactive). In addition, the nuclei count was found to be 83.3% in assay [2] and 89.9% in assay [3]. Also, the fluorescence slope in assay [4] was -0.412 (inactive). The NADPH fluorescence slope in assay [5] is -1.4e-05 (inactive). The slope in assay [6] was 0.00335 (inactive).

Turning to `Cc1nnc(SCC(=O)Nc2sc3c(c2C#N)CCCC3)[nH]c1=O`, the cell count in assay [1] is 368. Besides, the inhibition in assay [1] is 2.8% (inactive); in assay [3], -31.8% (inactive); in assay [7], 8.57% (inactive); in assay [8], 39.4% (inactive). Further, in assay [2], the inhibition of aggregation is -12.9% (inactive). Also, the nuclei count in assay [2] is 114%; in assay [3], 108%. For the same compound, the fluorescence slope in assay [4] was -0.441 (inactive). Moreover, the NADPH fluorescence slope in assay [5] was 1.2e-05 (inactive). For the same compound, the slope in assay [6] is 0.00274 (inactive).

As for `O=C(CS(=O)(=O)c1cn(Cc2ccc(Cl)cc2)c2ccccc12)N1CCCC1`, in assay [1], the cell count came out at 654. Also, the inhibition was -3.9% (inactive) in assay [1], 13.5% (inactive) in assay [3], 15.4% (inactive) in assay [7] and 34% (inactive) in assay [8]. Besides, in assay [2], the inhibition of aggregation is -11.8% (inactive). The nuclei count came out at 116% in assay [2] and 111% in assay [3]. In assay [4], the fluorescence slope is -0.538 (inactive). In addition, the NADPH fluorescence slope in assay [5] is -3.5e-05 (inactive). Further, the slope in assay [6] is 0.00627 (inactive).

With `CCOC(=O)C(C)n1cnc2c(nnn2Cc2ccc(C)cc2)c1=O` (centres undefined), the cell count in assay [1] was determined as 618. The inhibition was -3.7% (inactive) in assay [1], -1.8% (inactive) in assay [3], 16.6% (inactive) in assay [7] and 20.1% (inactive) in assay [8]. Also, the inhibition of aggregation in assay [2] is 6% (inactive). In addition, the nuclei count in assay [2] stood at 91.7%; in assay [3], 86.9%. The fluorescence slope in assay [4] was -0.503 (inactive). Besides, in assay [5], the NADPH fluorescence slope was -0.000137 (inactive). The slope in assay [6] was 0.00481 (inactive).

Turning to `CCOC(=O)N1CCN(c2c(NCCCOC(C)C)c(=O)c2=O)CC1`, the cell count in assay [1] is 642. The inhibition in assay [1] was -1.6% (inactive); in assay [3] it was 27.9% (inactive); in assay [7], 7.84% (inactive); in assay [8], 16% (inactive). Besides, the inhibition of aggregation in assay [2] is -10.2% (inactive). Also, the nuclei count in assay [2] stood at 109%; in assay [3], 122%. Moreover, the fluorescence slope in assay [4] was -0.513 (inactive). Besides, the NADPH fluorescence slope in assay [5] is -2.4e-05 (inactive). In assay [6], the slope is 0.00694 (inactive).

In the case of `CC1CCN(c2oc(-c3ccccc3F)nc2C#N)CC1`, the cell count in assay [1] worked out at 578. The inhibition in assay [1] is 5% (inactive); in assay [3], -32.2% (inactive); in assay [7], -30.7% (inactive); in assay [8] it was -73.4% (inactive). Moreover, the inhibition of aggregation in assay [2] was -3.3% (inactive). Further, the nuclei count came to 122% in assay [2] and 114% in assay [3]. Also, the fluorescence slope in assay [4] is -0.411 (inactive). The NADPH fluorescence slope in assay [5] was 7.4e-06 (inactive). Further, in assay [6], the slope was 0.00601 (inactive).

Take `COc1ccc(Cn2c(-c3ccco3)nc3oc4ccccc4c(=O)c3c2=O)cc1`: the cell count in assay [1] worked out at 492. For the same compound, the inhibition in assay [1] was -7.6% (inactive); in assay [3] it was -22% (inactive); in assay [7], -1.06% (inactive); in assay [8] it was -24.4% (inactive). Moreover, the inhibition of aggregation in assay [2] was -68.5% (inactive). For the same compound, the nuclei count in assay [2] is 90.1%; in assay [3], 115%. For the same compound, in assay [4], the fluorescence slope is -0.491 (inactive). In addition, the NADPH fluorescence slope in assay [5] is -2.1e-05 (inactive). Besides, in assay [6], the slope was 0.00596 (inactive).
